Source: PubChem BioAssay (The Scripps Research Institute Molecular Screening Center)
GPR151 activ = activators of human GPR151; Q8TDV0; activation, % at 11.2 µM; actives 1% (n = 650,000); AID 1508602; PathHunter beta-arrestin GPR151 cells, luminescence; in the data active = activation above about 4.9%
MITF inh = inhibitors of human MITF | O75030 | AlphaScreen MITF homodimerization, bead proximity signal | inhibition, % at 2.6 µM | actives 0.91% (n = 650,000); in the data active = inhibition above about 50%
Target sequence (O75030 whole entry, looked up): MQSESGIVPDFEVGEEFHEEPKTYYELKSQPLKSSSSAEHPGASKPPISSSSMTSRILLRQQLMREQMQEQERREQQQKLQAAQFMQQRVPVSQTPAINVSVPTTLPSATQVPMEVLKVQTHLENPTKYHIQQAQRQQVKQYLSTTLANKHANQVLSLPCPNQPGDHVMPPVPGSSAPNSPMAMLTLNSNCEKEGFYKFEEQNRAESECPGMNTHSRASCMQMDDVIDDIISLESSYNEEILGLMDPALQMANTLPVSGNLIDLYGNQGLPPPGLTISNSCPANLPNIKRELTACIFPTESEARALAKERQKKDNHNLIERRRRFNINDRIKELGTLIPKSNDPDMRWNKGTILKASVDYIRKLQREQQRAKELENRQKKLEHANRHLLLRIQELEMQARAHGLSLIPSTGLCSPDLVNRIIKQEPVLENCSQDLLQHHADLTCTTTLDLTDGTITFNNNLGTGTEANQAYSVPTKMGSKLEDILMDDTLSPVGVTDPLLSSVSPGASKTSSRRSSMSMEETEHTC
TEAD-YAP block = TEAD-YAP interaction inhibition. inhibition, % at 9.12 µM. HEK-TIYL cells, TEAD-Gal4/YAP UAS-luciferase luminescence. actives 1.4% (n = 640,000); in the data active = inhibition above about 32%
FBW7 act = activators of human E3 ligase FBW7; AlphaScreen FBW7–phospho-cyclin E peptide binding, activator screen; normalized activity (activation), % at 26.1 µM; actives 0.13% (n = 650,000); in the data active = normalized activity above about 1.9%;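 also: purified mutant Fbw7 with reduced substrate affinity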
Each line names hits and unclear results; the compound was inactive in the other large screens; ! = repeats disagree. Only some compounds are listed: those with a hit (about 3.5% of all), similar ones and a draw of the others.

CCc1ccc2oc(-c3ccc(NC(C)=O)cc3)nc2c1	none
COc1ccc(CCNc2cc(N3CCN(C)CC3)ccc2[N+](=O)[O-])cc1OC	TEAD-YAP block 48.0
O=C(CN1CCN(Cc2ccccc2F)C1=O)NC1CCCCCC1	none
CCCNc1nc(Nc2cc(OC)c(OC)c(OC)c2)nc2nc[nH]c12	TEAD-YAP block 39
O=C(Cc1ccc(-n2cccc2)cc1)NCc1cccs1	TEAD-YAP block 45
COc1ccc2c(c1)CC(C(=O)Nc1cc3cc(-c4ccncc4)ccc3cn1)CO2 (stereo not given)	TEAD-YAP block 59
O=C1N[C@@H](Cc2ccc(O)cc2)C(=O)N2CCN(C(=O)OCc3ccccc3)C[C@H]12	none
CCOC(=O)c1c(C)oc2ccc(NS(=O)(=O)c3ccc(OCC)cc3)cc12	TEAD-YAP block 54
O=C(Nc1ccc(Cl)cc1C(F)(F)F)c1cc(S(=O)(=O)N2CCN(c3ccccc3)CC2)ccc1F	none
COc1ccc(OC)c2c1cc(C(=O)O)n2C	none
N#Cc1ccccc1NC(=O)COC(=O)CSc1nnc(-c2ccc3c(c2)OCO3)o1	TEAD-YAP block 38
COc1ccc(OC)c(NC(=O)CCc2c(C)nc3ncnn3c2C)c1	none
Cc1cnc(Nc2cccc(N(C)C)c2)nc1Nc1ccc(N2CCOCC2)cc1	TEAD-YAP block 66
c1ccc(-n2cnc3c(Nc4ccc(N5CCOCC5)cc4)nc(Nc4ncccn4)nc32)cc1	none
O=C(c1ccc2cncc(-c3ccsc3)c2n1)N1CCC(O)CC1	TEAD-YAP block 61
COC(=O)C1=C(C)N(Cc2ccco2)C(=O)/C1=C\c1cc(C)n(-c2ccccc2F)c1C	MITF inh 72
CC(=O)Nc1cccc(NC(=O)CSc2ccc(-c3nc4ccccc4[nH]3)cn2)c1	TEAD-YAP block 40
CCOc1ccc(NC(=O)C2CC(=O)N(CC)C(=Nc3ccc(OC)cc3)S2)cc1 (stereo not given)	none
Cc1ccc(-n2nc3cc(C)c(N)cc3n2)cc1	TEAD-YAP block 37
CCOC(=O)C1=C(C)N=c2s/c(=C\c3ccc(C)o3)c(=O)n2C1c1ccc(N(C)C)cc1 (stereo not given)	none
COc1cccc(NC(=O)c2ccc(NCc3ccccc3OC)c([N+](=O)[O-])c2)c1	TEAD-YAP block 49
O=C1OC(c2ccc([N+](=O)[O-])cc2)=N/C1=C\c1ccccc1	none
COCCn1c(=O)[nH]c2cc(C(=O)OC)ccc21	none
COc1ccc(-c2nc3n(n2)C(c2cc(OC)ccc2OC)C(C(N)=O)=C(C)N3)cc1 (stereo not given)	none
COc1ccc(/C(N)=N/OC(=O)c2ccc(OC(C)=O)cc2)cc1OC	none
Cc1ccc(N2C(=O)CC(Sc3nc(C)cc(C)n3)C2=O)cc1 (stereo not given)	none
O=C(Nc1nnc(SCCN2CCOCC2)s1)C1CC1	none
CCCCN(C)c1nnc(NC(=O)NCc2ccccc2)s1	TEAD-YAP block 58
O=C1N=C(N2CCOCC2)S/C1=C/c1ccc(O)cc1	TEAD-YAP block 47
COc1cccc(/C=N/Nc2ccc(C(=O)O)cc2)c1O	TEAD-YAP block 84
CC(=O)Nc1ccc2nc(-c3cc(C)ccc3C)[nH]c2c1	TEAD-YAP block 46.4
CCOC(=O)C(NC(=O)c1ccccc1OCC)(Nc1ccc(C(C)=O)cc1)C(F)(F)F (stereo not given)	none
Cc1ccc2c(NC(=O)c3ccccc3F)noc2n1	none
Nc1ccccc1-c1nc2ccccc2c(=O)o1	FBW7 act 2.4
COc1ccc(S(=O)(=O)N2CCN(CCO)CC2)cc1	none
O=c1c2c3c(sc2nc2c4ccccc4cnn12)CCCC3	TEAD-YAP block 53
CC(C)N(CCNc1ncnc2nc(-c3ccc(C(=O)N4CCN(C)CC4)cc3)[nH]c12)C(C)C	none
Nc1ncnc2ncc3c4ccccc4[nH]c3c12	none
C=CCOC(=O)C1C(c2ccccc2)c2c([nH][nH]c2=O)CC1(C)O (stereo not given)	none
COc1ccc(N2CCN(C(=O)CSc3nc4[nH]ncc4c(=O)n3-c3ccc(F)c(Cl)c3)CC2)cc1	none
COc1ccc2nc(NC(=O)c3cc([N+](=O)[O-])ccc3Cl)sc2c1	TEAD-YAP block 33
Cc1cnc(Nc2cccc(N(C)C)c2)nc1Nc1ccccc1	TEAD-YAP block 46
O=C(COC(=O)c1cc(=O)c2ccccc2o1)NCc1ccccc1	none
COc1cc(/C=C2/SC(=S)N(CCC(=O)O)C2=O)ccc1O	TEAD-YAP block 32.5
CC1CCN(Cc2cc([N+](=O)[O-])c(O)c3ncccc23)CC1	none
Cc1cc(/C=C2/NC(=O)N(c3cccc(Cl)c3)C2=O)c(C)n1C	TEAD-YAP block 55
NC(=O)c1ccc(NC(=O)c2ccccc2Cl)cc1	none
Nc1cccc2c1C(=O)N(c1ccc3ccccc3c1)C2=O	FBW7 act 2.4
CCc1c(C)nc2cc(-c3cc(OC)cc(OC)c3)nn2c1NCCN1CCOCC1	none
Cc1ccc(O)c(NC(=O)c2ccc(N3C(=O)c4ccc([N+](=O)[O-])cc4C3=O)cc2)c1	TEAD-YAP block 55
